Active and inactive are the calls of the source.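 How the source made its calls: active means IC50, the dose giving half inhibition, at or below 10 µM; inconclusive means IC50 above 10 µM up to 20 µM; inactive means IC50 over 20 µM.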
Target: Ubiquitin-like modifier-activating enzyme 1 (Homo sapiens) (UniProt P22314)
Test: inhibition of ubiquitin E1 thioester formation – biochemical, gel-based, fluorescent Ub (AID 1347406)
Details: fluorescent Ub gel imaging

Sequence of Ubiquitin-like modifier-activating enzyme 1 (Homo sapiens) (P22314 whole entry, looked up): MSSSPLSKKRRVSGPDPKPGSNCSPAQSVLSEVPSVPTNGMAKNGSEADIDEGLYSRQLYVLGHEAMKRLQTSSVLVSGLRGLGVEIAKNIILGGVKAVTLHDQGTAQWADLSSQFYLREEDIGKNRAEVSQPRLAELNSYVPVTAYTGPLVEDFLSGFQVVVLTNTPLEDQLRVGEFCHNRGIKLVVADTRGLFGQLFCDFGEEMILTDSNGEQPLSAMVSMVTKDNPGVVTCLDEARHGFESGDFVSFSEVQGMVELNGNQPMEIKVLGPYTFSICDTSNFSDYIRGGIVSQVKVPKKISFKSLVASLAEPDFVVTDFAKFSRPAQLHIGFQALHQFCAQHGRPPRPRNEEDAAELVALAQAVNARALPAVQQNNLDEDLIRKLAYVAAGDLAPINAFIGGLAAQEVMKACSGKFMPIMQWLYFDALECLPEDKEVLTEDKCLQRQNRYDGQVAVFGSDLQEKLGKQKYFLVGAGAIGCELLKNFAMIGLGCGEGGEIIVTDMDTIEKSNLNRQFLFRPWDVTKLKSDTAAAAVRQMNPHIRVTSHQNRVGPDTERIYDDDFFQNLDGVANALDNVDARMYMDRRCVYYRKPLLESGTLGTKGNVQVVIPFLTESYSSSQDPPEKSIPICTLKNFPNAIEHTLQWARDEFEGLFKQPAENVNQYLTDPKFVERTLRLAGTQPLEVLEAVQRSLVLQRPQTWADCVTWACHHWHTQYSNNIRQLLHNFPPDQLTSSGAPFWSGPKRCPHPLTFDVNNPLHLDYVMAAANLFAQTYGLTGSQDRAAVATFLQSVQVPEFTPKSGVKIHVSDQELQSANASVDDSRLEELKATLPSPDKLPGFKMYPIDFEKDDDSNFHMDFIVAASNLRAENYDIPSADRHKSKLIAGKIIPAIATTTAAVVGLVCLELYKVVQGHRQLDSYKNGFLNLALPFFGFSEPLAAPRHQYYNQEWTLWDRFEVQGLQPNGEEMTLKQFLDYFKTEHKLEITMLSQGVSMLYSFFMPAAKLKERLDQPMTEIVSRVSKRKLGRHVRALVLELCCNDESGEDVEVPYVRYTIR

outcome, inactive:
CCNc1ccc(Br)cc(C(=O)/C=C/c2c(Cl)cccc2Cl)c1=O inactive; >50 µM
NCCCSc1nc2c(c(=O)n1Cc1ccccc1)C1(CCCCC1)Cc1ccccc1-2 inactive; >50 µM
CCOC(=O)c1c(NC(=O)CCC(=O)O)sc(C)c1-c1ccc(CC(C)C)cc1 inactive; >50 µM
CCCCCCCCCOc1ccc(C#CC(=O)O)cc1
CN(CCC(=O)C=Cc1ccc(Cl)c(Cl)c1)CCc1ccc2c(c1)OCO2 inactive; >50 µM
CNc1ccccc(C(=O)C=Cc2ccc3c(c2)OCO3)c1=O inactive; >50 µM
CCOc1ccc2nc3cc(NC(=O)c4ccco4)ccc3c(N)c2c1 inactive; >50 µM
